Source: PubChem BioAssay (NCATS)
Results filed as inconclusive are left out. Activity calls are given as the source filed them. Calls follow the shape of the dose curve; as a rule, active = well fitted curve in the direction sought with a large enough effect; inconclusive = small, poorly fitted or top-dose-only effect, or another doubt; inactive = no such curve, though single readings can be large; an effect the other way counts as inactive or inconclusive.

What was measured:
[1] = target: DNA dC->dU-editing enzyme APOBEC-3G (Homo sapiens) (UniProt Q9HC16); assay: qHTS for inhibitors of Vif-A3G interactions: Validation (AID 588379)
How it was run: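 HeLa cells stably expressing Vif and A3G-eYFP, 700 cells/well, incubated overnight at 37 deg C, then exposed to compound overnight at 37 deg C. Inhibition of Vif-mediated degradation read as increased yellow fluorescence (Ex 488/Em 500-530) by laser-scanning cytometry.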

CP260 = assay: qHTS profiling for inhibitors of Plasmodium falciparum proliferation (AID 504749); also: nearly all actives have a fitted effect of over 60% in size; also: potency is read from the fitted curve at half-maximal effect; conditions: P. falciparum in erythrocytes, SYBR Green DNA, 72 h; series mostly up to 28.7 µM
How it was run: (§1)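 Three-day growth assay of blood-stage parasites in erythrocytes (0.3% parasitemia, 2.5% hematocrit) at 37 C, 5% CO2, quantified by SYBR Green DNA staining after overnight detergent lysis.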

DIV17 = assay: as above; conditions: P. falciparum in erythrocytes, SYBR Green DNA, 72 h; series mostly up to 28.7 µM
How it was run: as §1

PC26 = assay: as above; conditions: P. falciparum in erythrocytes, SYBR Green DNA, 72 h; series mostly up to 28.7 µM
How it was run: as §1

TAB109 = assay: as above; conditions: P. falciparum in erythrocytes, SYBR Green DNA, 72 h; series mostly up to 28.7 µM
How it was run: as §1

7G8 = assay: as above; conditions: P. falciparum in erythrocytes, SYBR Green DNA, 72 h; series mostly up to 28.7 µM
How it was run: as §1

[2] = target: Cytochrome P450 3A4 (Homo sapiens) (UniProt P08684); assay: qHTS Assay for Inhibitors and Substrates of Cytochrome P450 3A4 (AID 884); also: nearly all actives have a fitted effect of over 50% in size
How it was run: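 20 nM human CYP3A4 with 25 uM Luciferin-PPXE (at KM) in 200 mM KPO4, preincubated 10 min with compound; NADPH regeneration started a 60 min RT reaction. Luciferin detected by luminescence, normalized to 57 uM ketoconazole as full inhibition.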

[3] = Confirmation and Secondary Assay for Modulators of Hemoglobin Beta Chain Splicing at IVS2 654 locus (AID 910);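 also: HeLa cells stably carrying EGFP split by mutant beta-globin IVS2-654 intron; per-well total GFP intensity by laser scanning cytometry after 2-day treatment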
How it was run: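 Readout: per-well total peak green fluorescence (488 nm ex, 500–520 nm em) from objects 5–250 µm, reflecting correct splicing of an EGFP-654 reporter. Compounds were applied for 2 days at 37 °C to overnight-plated HeLa EGFP-654 cells; controls were DMSO and 500 nM IVS2-654 PNA.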

[4] = Confirmation and Secondary Assay for Modulators of Hemoglobin Beta Chain Splicing at IVS2 705 locus (AID 930);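 also: HeLa cells stably expressing the EGFP-705 splicing reporter; GFP fluorescence per well restored by corrected splicing of the IVS2-705 intron in EGFP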
How it was run: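 Per-well GFP, captured at 1 x 8 µm resolution with 488 nm excitation, served as the read-out for HeLa EGFP-705 cells incubated 2 days with test compound versus DMSO.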

Measured: Potency

Sequence of Cytochrome P450 3A4 (Homo sapiens) (P08684 whole entry, looked up): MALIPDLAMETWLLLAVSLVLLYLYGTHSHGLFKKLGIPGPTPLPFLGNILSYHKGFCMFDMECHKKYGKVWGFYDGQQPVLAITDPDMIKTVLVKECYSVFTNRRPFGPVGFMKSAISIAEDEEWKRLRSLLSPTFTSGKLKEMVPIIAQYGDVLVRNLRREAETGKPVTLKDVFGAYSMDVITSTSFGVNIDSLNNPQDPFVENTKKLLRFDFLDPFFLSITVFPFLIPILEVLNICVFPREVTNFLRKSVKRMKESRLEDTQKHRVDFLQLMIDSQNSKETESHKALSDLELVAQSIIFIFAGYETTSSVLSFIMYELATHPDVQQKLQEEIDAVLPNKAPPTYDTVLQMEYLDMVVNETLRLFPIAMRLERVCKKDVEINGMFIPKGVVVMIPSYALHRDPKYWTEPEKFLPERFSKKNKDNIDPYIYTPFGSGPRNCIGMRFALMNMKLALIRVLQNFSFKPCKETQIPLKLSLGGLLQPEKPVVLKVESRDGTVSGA
Sequence of DNA dC->dU-editing enzyme APOBEC-3G (Homo sapiens) (Q9HC16 whole entry, looked up): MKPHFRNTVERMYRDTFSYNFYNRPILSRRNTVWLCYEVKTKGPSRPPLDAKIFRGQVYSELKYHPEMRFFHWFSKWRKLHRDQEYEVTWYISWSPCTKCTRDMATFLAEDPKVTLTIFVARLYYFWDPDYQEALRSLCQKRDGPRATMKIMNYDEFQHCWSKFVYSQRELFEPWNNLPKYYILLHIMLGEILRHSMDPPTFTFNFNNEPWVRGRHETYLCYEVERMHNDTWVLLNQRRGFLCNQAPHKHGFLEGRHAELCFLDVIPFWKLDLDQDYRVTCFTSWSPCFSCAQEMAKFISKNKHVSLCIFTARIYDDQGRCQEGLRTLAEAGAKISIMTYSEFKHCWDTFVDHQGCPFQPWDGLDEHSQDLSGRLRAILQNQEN

c1cc2cc(c1)C[n+]1ccc(c3ccccc31)NCc1ccc(cc1)CNc1cc[n+](c3ccccc13)C2
inactive: [1]

CC12CCC3C4CCC(=O)C(O)=C4CCC3C1CCC2OC(=O)CCC1CCCC1 (centres undefined)
inactive: CP260 | DIV17 | PC26 | TAB109

C[C@H](N)Cc1ccccc1
inactive: 7G8 | CP260 | PC26 | TAB109

CCCCCC(O)C1C(=O)OC(C)C(O)\C=C/C=C\C=C/C=C\C=C(\C)C(O)C(O)C(O)CC(O)CC(O)CC(O)CC(O)CC1O (centres undefined)
inactive: 7G8 | CP260 | DIV17 | PC26 | TAB109

Cc1cc(C)cc(C(=O)OC2CC3CCC(C2)N3C)c1 (centres undefined)
active: 7G8 8910 nM
inactive: CP260 | TAB109

C#C[C@]1(O)CC[C@H]2[C@@H]3CCC4=CC(=O)CCC4(C)[C@H]3CCC21C (some centres undefined)
inactive: CP260 | DIV17 | PC26 | TAB109

C=CC[C@]1(O)CCC2C3CCC4=CCCCC4C3CCC21C (some centres undefined)
inactive: CP260 | DIV17 | PC26 | TAB109

CN1C2CCC1C(C(=O)O)C(OC(=O)c1ccccc1)C2 (centres undefined)
inactive: 7G8 | CP260 | DIV17 | PC26 | TAB109

Nc1nc(O)c(-c2ccccc2)o1
inactive: 7G8 | CP260 | DIV17 | PC26 | TAB109

OC[C@@H](O)[C@H]1O[C@@H]2OC(C(Cl)(Cl)Cl)O[C@H]2[C@H]1O (some centres undefined)
inactive: 7G8 | CP260 | DIV17 | PC26 | TAB109

C[C@]12C=CC(=O)C=C1CC[C@@H]1C2CC[C@]2(C)OC(=O)CCC12 (some centres undefined)
inactive: 7G8 | CP260 | DIV17 | PC26 | TAB109

[S]=[Sb][S][Sb]=[S]
inactive: 7G8 | CP260 | DIV17 | TAB109

CCCCCc1cc(O)c2c(c1)OC(C)(C)C1CC=C(C)CC21 (centres undefined)
active: 7G8 708 nM | CP260 1.78 µM | DIV17 1.51 µM | PC26 1.9 µM | TAB109 3.16 µM

C=C1Nc2ccccc2C(=O)N1c1ccccc1C
inactive: 7G8 | CP260 | DIV17 | PC26 | TAB109

C[C@@H]1CC[C@H]2[C@@H](C)C(=O)O[C@@H]3OC4(C)CC[C@@H]1C32OO4 (some centres undefined)
active: 7G8 1.6 nM | CP260 0.01 µM | DIV17 0.0095 µM | PC26 0.0076 µM | TAB109 0.0045 µM

C[C@]12CCC3C(CCC4=C(Cl)C(=O)CC[C@@]43C)C1CCC2O (some centres undefined)
inactive: CP260 | DIV17 | PC26

CCCC(C)C1(CC)C(=O)NC(=S)NC1=O (centres undefined)
inactive: CP260 | DIV17 | PC26 | TAB109

Cc1ccc2c(c1)[C@@H]1CN(C)CC[C@H]1N2
inactive: 7G8 | CP260 | DIV17 | PC26 | TAB109

O=[N+]([O-])OC1CO[C@H]2C(O[N+](=O)[O-])COC12 (some centres undefined)
not listed: [1]
inactive: all other assays above
